Consider 9 compounds from PubChem BioAssay (NCATS).

Assay [1] can be described thus: qHTS assay for measurement of the activity of small molecule inhibitors on Zika virus induced Caspase-3 activity in human astrocytoma cells (AID 1224859). In short, it runs like this: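 In SNB-19 cells plated at 250 cells/well and grown 16-20 h, compounds were applied 1 h before ZIKV (2 FFU/cell). Six hours later caspase-3/7 luminescence was recorded.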
A short description of assay [2]: qHTS assay to identify small molecule inhibitors of chordoma cells - UCH-1 (AID 1259355). Note: nearly all actives have a fitted effect of over 55% in size. The method, boiled down:
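Luminescent ATP read-out (CellTiter-Glo, 30min at room temperature) measured viability of UCH-1 cells exposed for 48hr to test drugs at 15 concentrations, co-dosed with a five-agent combination of auranofin, camptothecin, doxorubicin, rubitecan and topotecan.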

Assay [3] is described as follows: qHTS assay to identify small molecule inhibitors of chordoma cells - UCH-2 (AID 1259356). Note: series mostly up to about 46 µM.
Assay [4] is described as follows: Natriuretic polypeptide receptor (hNpr1) antagonism - Pilot counterscreen GloSensor control cell line (AID 1347045; calls by dose curve; note: series mostly up to about 38 µM). The method, boiled down:
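Luminescence was read before and 20 min after adding 50 uM SNP, which stimulates soluble guanylyl cyclase. The HEK293 cells expressing the GloSensor cGMP sensor had been preloaded with 2% reagent for 2 h and treated with compound.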

In assay [5] the target is Atrial natriuretic peptide receptor 1 (Homo sapiens) (UniProt P16066). Description: Natriuretic polypeptide receptor (hNpr1) antagonism - Pilot screen (AID 1347049; calls by dose curve;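 note: agonist-evoked cGMP luminescence read 20 min after hNppA addition; series mostly up to about 58 µM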). The method, boiled down: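 HEK293 cells co-expressing hNpr1 and the GloSensor pGS-40F cGMP luciferase sensor were preloaded with 2% GloSensor reagent for 2 h. Compounds were added for 30 min at room temperature, then cells were stimulated with 0.1 nM hNppA for 20 min before luminescence readout.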
Chain of Atrial natriuretic peptide receptor 1 (Homo sapiens) (P16066 whole entry, looked up): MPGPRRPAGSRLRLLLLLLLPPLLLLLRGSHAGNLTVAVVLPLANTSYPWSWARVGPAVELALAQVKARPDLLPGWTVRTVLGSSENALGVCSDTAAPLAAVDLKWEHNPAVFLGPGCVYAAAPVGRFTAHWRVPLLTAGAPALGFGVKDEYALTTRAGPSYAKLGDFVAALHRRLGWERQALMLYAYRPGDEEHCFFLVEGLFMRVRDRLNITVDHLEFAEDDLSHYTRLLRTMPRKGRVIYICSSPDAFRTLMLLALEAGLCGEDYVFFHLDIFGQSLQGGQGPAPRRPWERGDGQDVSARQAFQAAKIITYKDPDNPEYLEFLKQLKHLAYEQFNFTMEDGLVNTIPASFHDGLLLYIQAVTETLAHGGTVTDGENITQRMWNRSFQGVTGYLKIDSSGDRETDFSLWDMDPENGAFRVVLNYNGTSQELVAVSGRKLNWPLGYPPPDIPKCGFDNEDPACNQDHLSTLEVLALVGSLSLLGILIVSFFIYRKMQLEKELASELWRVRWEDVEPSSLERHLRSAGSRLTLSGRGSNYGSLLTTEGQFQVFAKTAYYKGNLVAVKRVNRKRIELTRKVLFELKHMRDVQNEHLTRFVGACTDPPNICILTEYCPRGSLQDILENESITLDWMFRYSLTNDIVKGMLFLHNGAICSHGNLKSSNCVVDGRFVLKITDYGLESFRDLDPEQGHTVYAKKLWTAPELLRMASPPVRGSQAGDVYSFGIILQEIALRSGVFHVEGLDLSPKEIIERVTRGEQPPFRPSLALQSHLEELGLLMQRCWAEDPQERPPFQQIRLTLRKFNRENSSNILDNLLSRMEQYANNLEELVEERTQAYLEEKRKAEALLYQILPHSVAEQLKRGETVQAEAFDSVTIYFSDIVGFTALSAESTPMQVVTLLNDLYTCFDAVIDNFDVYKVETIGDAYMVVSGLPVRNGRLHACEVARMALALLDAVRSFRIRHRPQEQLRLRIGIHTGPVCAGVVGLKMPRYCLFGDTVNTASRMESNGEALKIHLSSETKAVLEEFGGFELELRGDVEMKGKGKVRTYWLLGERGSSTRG

For assay [6], the target named is Atrial natriuretic peptide receptor 2 (Homo sapiens) (UniProt P20594). Nature of the assay: Natriuretic polypeptide receptor (hNpr2) antagonism - Pilot subtype selectivity assay (AID 1347050; calls by dose curve). The method, boiled down:
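cGMP-sensor HEK293/hNpr2 cells; 2% GloSensor reagent 2 h RT; compounds 30 min; baseline luminescence read; 1 nM hNppC agonist 20 min RT; final luminescence read by CCD camera. Antagonism = reduced post-agonist signal.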

Assay [7] can be described thus: NS1 protein of Zika virus - qHTS assay to identify small molecule inhibitors in human HEK 293 cells (AID 1347053). Note: series mostly up to about 46 µM; nearly all actives have a fitted effect of over 55% in size. In short, it runs like this: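 HEK 293; 20 h pre-culture, 37 C/5% CO2; cpd 1 h pre-infection; ZIKV MR766, MOI = 0.5, 24 h, 37 C; TR-FRET NS1 readout (two anti-NS1 Abs); norm. to no-virus vs infected.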
In assay [8] the target is T1, Tyrosine-protein phosphatase non-receptor type substrate 1 (Homo sapiens) + Leukocyte surface antigen CD47 (Homo sapiens) (UniProt P78324+Q08722). Nature of the assay: CD47-SIRPalpha protein protein interaction - LANCE assay qHTS validation (AID 1347057; active = well fitted curve in the direction sought with a large enough effect in the signal ratio, with a control signal flat, not every such curve was filed as active; the % refers to the signal ratio; note: series mostly up to about 38 µM). In short, it runs like this:
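First, His-tagged CD47 and Eu-labelled anti-His antibody met the compound for 30 min; next, site-specifically biotinylated SIRPalpha was added for 30 min; finally streptavidin-APC was added before reading the TR-FRET ratio.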

Assay [9] addresses T1, Tyrosine-protein phosphatase non-receptor type substrate 1 (Homo sapiens) + Leukocyte surface antigen CD47 (Homo sapiens). Description: CD47-SIRPalpha protein protein interaction - Alpha assay qHTS validation (AID 1347059).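 Note: bead proximity luminescence from CD47 binding SIRPalpha after compound preincubation with SIRPalpha.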 In short, it runs like this: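 Soluble extracellular domains: Avi-tag biotinylated SIRPalpha (25 nM) preincubated 30 min RT with compound, then 6His-CD47 (12.5 nM) 30 min; Ni-NTA acceptor and streptavidin donor beads (10 ug/mL) 30 min, AlphaScreen read. PBS pH 7.4, 0.05% IGEPAL.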

Assay [10] addresses Parathyroid hormone/parathyroid hormone-related peptide receptor (Homo sapiens) (UniProt Q03431). Description: qHTS for PTHR1 Agonists: Optimization Screen against the NCGC LOPAC library (AID 1347079).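 Note: GloSensor cAMP luminescence in HEK-293 GP2 cells expressing human PTHR1 with IBMX.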 In short, it runs like this:
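Agonist readout: GloSensor cAMP luminescence, read after 15 min at room temperature. HEK-293-derived GP2 line carries PTHR1; compounds tested as a titration for 1 hr at 37C in presence of IBMX. M-PTH (1-15) served as control.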

Assay [11] can be described thus: qHTS of pediatric cancer cell lines to identify multiple opportunities for drug repurposing: Primary screen for TC32 cells (AID 1347089). Note: nearly all actives have a fitted effect of over 60% in size. The method, boiled down: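 Measured quantity: luminescence from CellTiter-Glo, reflecting metabolically active TC32 cells following 48 h of compound. Curves came straight from multi-point titrations, with 8 or 11 points in primary and 11 in confirmatory screening.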

Assay [12] in a line: P-glycoprotein substrates identified in KB-8-5-11 adenocarcinoma cell line, qHTS therapeutic library screen (AID 1346987). Note: nearly all actives have a fitted effect of over 65% in size. Note: potency is the fitted concentration of half-maximal effect. The method, boiled down: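 Steps: plate 500 KB-8-5-11 cells/well in DMEM + 10% FCS (colchicine removed); pin compounds in dose-response; incubate 72 h, 37 degree C, 5% CO2; add CellTiter-Glo, 5 min; read luminescence.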
Assay [13] can be described thus: qHTS of pediatric cancer cell lines to identify multiple opportunities for drug repurposing: Primary screen for DAOY cells (AID 1347090). Note: series mostly up to about 46 µM; nearly all actives have a fitted effect of over 55% in size. In short, it runs like this: (§1)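 Eight- or eleven-point concentration series, 48 h treatment at 37 degrees C in growth media; readout CellTiter-Glo luminescence. Potency and efficacy were taken from the concentration-response curves.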

Assay [14] is described as follows: qHTS of pediatric cancer cell lines to identify multiple opportunities for drug repurposing: Primary screen for A673 cells (AID 1347092). Note: nearly all actives have a fitted effect of over 45% in size. The method, boiled down: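 Cells are plated, rested 5 h, dosed by pintool, incubated 48 h, then lysed with CellTiter-Glo and read by luminescence. DMSO is the neutral control; bortezomib at 2.3 uM final is the positive control.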

Assay [15] concerns the target T1, Tyrosine-protein phosphatase non-receptor type substrate 1 (Homo sapiens) + Leukocyte surface antigen CD47 (Homo sapiens). Description: CD47-SIRPalpha protein protein interaction - HTRF assay qHTS validation (AID 1347058; active = well fitted curve in the direction sought with a large enough effect in the signal ratio, not every such curve was filed as active; the % refers to the signal ratio; note: series mostly up to about 38 µM). The method, boiled down: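 TR-FRET read (Ch1/Ch2 ratio) of soluble extracellular CD47 and Avi-biotinylated SIRPalpha domains in PBS pH 7.4 with 0.05% IGEPAL; 7-point compound titration. Sequential 30 min room-temperature steps; non-biotinylated SIRPalpha as control inhibitor.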

Assay [16] can be described thus: qHTS of pediatric cancer cell lines to identify multiple opportunities for drug repurposing: Primary screen for SJ-GBM2 cells (AID 1347091). Note: potency is the fitted concentration of half-maximal effect. The method, boiled down: as §1
Assay [17] in a line: P-glycoprotein substrates identified in KB-3-1 adenocarcinoma cell line, qHTS therapeutic library screen (AID 1346986). Note: nearly all actives have a fitted effect of over 60% in size. The note with it: outcome: dose series up to 44.5 µM. The method, boiled down: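 Resistance attributable to P-gp was assessed by comparing AC50 in KB-8-5-11 with parental KB-3-1 and by tariquidar reversal. Cells were exposed 72 h and viability read by CellTiter-Glo.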

A number with no mark means an inactive call. Inconclusive results are not listed. Activity calls are given as the source filed them. Unless noted, calls come from the whole dose curve; as a rule, active = well fitted curve in the direction sought with a large enough effect; inconclusive = small, poorly fitted or top-dose-only effect, or another doubt; inactive = no such curve, though single readings can be large; an effect the other way counts as inactive or inconclusive.

Chain of Atrial natriuretic peptide receptor 2 (Homo sapiens) (P20594 whole entry, looked up): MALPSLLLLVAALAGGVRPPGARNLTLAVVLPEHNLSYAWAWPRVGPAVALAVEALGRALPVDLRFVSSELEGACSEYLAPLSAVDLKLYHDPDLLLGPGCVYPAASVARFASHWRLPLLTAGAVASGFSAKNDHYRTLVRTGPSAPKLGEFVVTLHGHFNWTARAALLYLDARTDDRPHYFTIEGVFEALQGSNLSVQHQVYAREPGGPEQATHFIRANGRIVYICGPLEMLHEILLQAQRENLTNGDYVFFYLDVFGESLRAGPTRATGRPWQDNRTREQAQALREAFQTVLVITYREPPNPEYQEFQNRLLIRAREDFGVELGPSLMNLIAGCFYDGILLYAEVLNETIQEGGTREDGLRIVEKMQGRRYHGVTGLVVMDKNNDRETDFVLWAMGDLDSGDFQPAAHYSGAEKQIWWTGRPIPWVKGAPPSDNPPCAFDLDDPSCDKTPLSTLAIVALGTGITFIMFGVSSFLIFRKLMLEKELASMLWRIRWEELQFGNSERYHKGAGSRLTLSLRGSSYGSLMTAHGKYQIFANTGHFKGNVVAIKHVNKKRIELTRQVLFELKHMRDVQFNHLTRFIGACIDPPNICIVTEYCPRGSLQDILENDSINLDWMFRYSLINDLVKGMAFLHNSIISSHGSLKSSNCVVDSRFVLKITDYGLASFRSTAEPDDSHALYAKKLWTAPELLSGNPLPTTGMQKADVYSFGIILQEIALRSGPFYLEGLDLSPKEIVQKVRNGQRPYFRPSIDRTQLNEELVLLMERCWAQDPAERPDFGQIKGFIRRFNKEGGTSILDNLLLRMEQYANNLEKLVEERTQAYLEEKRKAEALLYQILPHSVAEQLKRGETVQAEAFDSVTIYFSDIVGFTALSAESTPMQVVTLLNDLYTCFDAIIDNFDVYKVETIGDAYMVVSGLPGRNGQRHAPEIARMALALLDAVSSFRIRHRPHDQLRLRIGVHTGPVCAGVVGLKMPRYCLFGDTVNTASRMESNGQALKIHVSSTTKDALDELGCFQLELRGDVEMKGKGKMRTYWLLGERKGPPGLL
T1 sequence (P78324 whole entry, looked up): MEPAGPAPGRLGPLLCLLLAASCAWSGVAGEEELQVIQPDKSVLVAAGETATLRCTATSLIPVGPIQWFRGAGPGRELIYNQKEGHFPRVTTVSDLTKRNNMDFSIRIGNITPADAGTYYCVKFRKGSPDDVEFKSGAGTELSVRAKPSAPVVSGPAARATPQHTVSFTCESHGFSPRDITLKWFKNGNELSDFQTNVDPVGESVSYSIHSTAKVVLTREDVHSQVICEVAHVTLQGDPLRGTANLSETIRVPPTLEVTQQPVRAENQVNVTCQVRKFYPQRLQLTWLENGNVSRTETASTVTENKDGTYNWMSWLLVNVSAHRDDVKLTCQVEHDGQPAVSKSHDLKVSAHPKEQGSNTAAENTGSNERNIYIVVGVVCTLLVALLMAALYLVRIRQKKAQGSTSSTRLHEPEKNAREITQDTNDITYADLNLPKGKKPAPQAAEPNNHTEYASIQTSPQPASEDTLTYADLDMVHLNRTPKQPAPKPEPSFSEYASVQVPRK
T1 sequence (Q08722 whole entry, looked up): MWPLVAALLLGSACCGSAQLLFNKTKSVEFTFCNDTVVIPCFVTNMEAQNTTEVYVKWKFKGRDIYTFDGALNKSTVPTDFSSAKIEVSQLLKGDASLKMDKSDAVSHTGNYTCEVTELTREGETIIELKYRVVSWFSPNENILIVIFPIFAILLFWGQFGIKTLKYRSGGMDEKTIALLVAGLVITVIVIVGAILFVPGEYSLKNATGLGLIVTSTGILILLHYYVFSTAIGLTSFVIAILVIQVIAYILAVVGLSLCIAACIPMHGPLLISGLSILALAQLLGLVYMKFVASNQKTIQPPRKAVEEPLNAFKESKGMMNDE
Chain of Parathyroid hormone/parathyroid hormone-related peptide receptor (Homo sapiens) (Q03431 whole entry, looked up): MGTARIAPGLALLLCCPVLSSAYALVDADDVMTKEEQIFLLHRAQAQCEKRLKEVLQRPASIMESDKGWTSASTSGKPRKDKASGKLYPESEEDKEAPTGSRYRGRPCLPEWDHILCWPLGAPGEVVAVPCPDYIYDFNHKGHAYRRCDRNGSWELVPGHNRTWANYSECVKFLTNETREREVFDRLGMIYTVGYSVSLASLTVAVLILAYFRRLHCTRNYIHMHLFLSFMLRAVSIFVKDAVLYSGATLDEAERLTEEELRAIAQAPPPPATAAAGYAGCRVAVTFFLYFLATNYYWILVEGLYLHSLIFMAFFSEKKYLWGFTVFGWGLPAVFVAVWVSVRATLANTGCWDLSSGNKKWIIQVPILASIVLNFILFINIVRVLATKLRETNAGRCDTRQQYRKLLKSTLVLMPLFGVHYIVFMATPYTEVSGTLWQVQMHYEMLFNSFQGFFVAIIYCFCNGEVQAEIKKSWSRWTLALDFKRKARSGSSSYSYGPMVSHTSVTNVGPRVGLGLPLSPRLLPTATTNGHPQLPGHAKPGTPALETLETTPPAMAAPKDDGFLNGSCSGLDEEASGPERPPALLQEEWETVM

With `CCC(=O)c1ccc2c(c1)N(CCCN(C)C)c1ccccc1S2`, the compound was called inactive in assay [1], in assay [7], in assay [8] and in assay [10]. The Potency result in assay [2], in [3], in assay [4], in assay [5], in [6] and in assay [9] was “inactive” each time. In addition, the Potency entry in assay [11] is “inactive”.
With `OC(CCN1CCCCC1)(c1ccccc1)C1CCCCC1` (stereo not drawn), the result in assay [1], in assay [7] and in assay [10] was inactive. Further, the Potency entry in assay [2], in [3], in assay [12], in [5], in [11] and in assay [13] was “inactive” throughout. For the same compound, the Potency entry in assay [14] was “inactive”.
`COc1ccc(CCN(C)CCCC(C#N)(c2cc(OC)c(OC)c(OC)c2)C(C)C)cc1OC` (stereo not drawn): the outcome in assay [1], in [7], in assay [8], in [15] and in assay [10] was inactive. The Potency result in [2], in assay [3], in [4], in assay [5], in [6] and in assay [9] was “inactive” throughout. In addition, the Potency entry in [11], in [13], in [16] and in assay [14] was “inactive” each time.
As for `C[C@]12CCC(=O)C=C1CC[C@@H]1[C@@H]2CC[C@@]2(C)[C@H]1CC[C@]2(O)C(=O)CO`, the compound was called inactive in assay [1], in assay [7], in assay [8] and in [10]. The Potency result in assay [2], in assay [3], in assay [4], in [5], in assay [6] and in assay [11] was “inactive” in each case. The Potency result in assay [16] and in assay [14] was “inactive” throughout.
For `OCCN1CCN(CCCN2c3ccccc3C=Cc3ccccc32)CC1`, the compound was classed as inactive in assay [1], in assay [7], in assay [8], in [15] and in assay [10]. Moreover, the Potency result in [2], in [4], in [5], in [9], in [11] and in [16] was “inactive” throughout. The Potency result in [14] is “inactive”.
As for `CC[N+](C)(C)c1cccc(O)c1`, the call in assay [1], in assay [7], in assay [8], in assay [15] and in assay [10] was inactive. Moreover, the Potency result in [2], in assay [3], in assay [5], in [6], in assay [9] and in assay [11] was “inactive” in each case. Also, the Potency result in assay [13], in [16] and in [14] was “inactive” each time.
Consider `OCCN1CCN(CC/C=C2/c3ccccc3Sc3ccc(C(F)(F)F)cc32)CC1`, for which the outcome in [1], in [8], in [15] and in assay [10] was inactive. In addition, the Potency entry in [2], in assay [3], in assay [5], in [6] and in assay [9] was “inactive” in each case. For the same compound, the Potency in assay [12] was 18.4 µM (active); in assay [16] it was 21.1 µM (active).
Take `Cc1cccc(C)c1NC(=O)C(C)N` (stereo not drawn): the call in [1], in [7], in assay [8], in assay [15] and in assay [10] was inactive. Also, the Potency entry in [2], in assay [3], in [5], in assay [6], in [9] and in assay [11] was “inactive” throughout. The Potency result in assay [13], in [16] and in [14] was “inactive” in each case.
Take `Cc1cc(C)c(/C=C2\C(=O)Nc3ccccc32)[nH]1`: the compound was classed as inactive in [1], in assay [17], in assay [7], in [8] and in assay [10]. Besides, the Potency result in assay [3], in assay [4], in assay [5], in assay [6], in [9] and in [11] was “inactive” throughout. In addition, the Potency result in assay [13], in [16] and in [14] was “inactive” in each case.
